From PubChem
A3A deaminase = human APOBEC3A DNA deaminase inhibition; recombinant A3A, FAM/TAMRA ssDNA deamination fluorescence; hit rate 0.41% among 330,000; P31941; inhibition, % at 20 µM;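 active = at least 40% inhibition at 20 µM here, with at most 30% in a related deaminase screen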;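 note: plate controls were A3A with DMSO for no effect and wells lacking A3A enzyme for full effect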
Target sequence (P31941 whole entry, looked up): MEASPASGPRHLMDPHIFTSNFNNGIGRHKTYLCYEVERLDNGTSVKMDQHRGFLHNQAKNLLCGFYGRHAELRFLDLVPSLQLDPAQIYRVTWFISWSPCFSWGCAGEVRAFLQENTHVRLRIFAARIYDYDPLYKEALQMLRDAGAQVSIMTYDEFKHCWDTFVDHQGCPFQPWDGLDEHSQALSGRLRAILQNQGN
CendR NRP1 mod = alters CendR peptide binding to human NRP-1; O14786; FAM-RPARPAR peptide binding to NRP-1, fluorescence polarization; inhibition, % at 25 µM; hit rate 0.85% among 360,000; AID 602438;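 active = inhibition or corrected inhibition above about 18%, plus a signal ratio from 0.5 to 1.5, limit read from the data, passing the limit was not always enough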
ADAM17 inh = inhibitors of human ADAM17; recombinant ADAM17, EDANS/DABCYL FRET peptide cleavage; inhibition, % at 6.95 µM; hit rate 0.83% among 370,000; AID 720648;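 active = inhibition above the mean of compounds lying between control limits plus 3 SD, set per campaign, cut at about 8.5% in these data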;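 note: 0% = DMSO-only wells as the low control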
ADAM10 inh = inhibitors of human ADAM10; O14672; recombinant ADAM10, EDANS/DABCYL FRET peptide cleavage, 3 h; inhibition, % at 7 µM; hit rate 0.62% among 370,000;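 active = inhibition above a per-campaign cutoff equal to the mean of compounds falling between control-based bounds plus 3 SD, cut at about 20% in these data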;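 note: 0% = DMSO wells while the 100% control is not disclosed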
APOBEC3G inh = blocks human APOBEC3G single-stranded DNA deamination; Q9HC16; recombinant A3G, ssDNA deamination FAM/TAMRA fluorescence; inhibition, % at 20 µM; hit rate 0.28% among 330,000; AID 493012;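 active = inhibition of at least 40% at 20 µM, with no more than 30% in the related APOBEC3A deaminase screen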;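 note: plate controls were DMSO wells with A3G for no effect and wells lacking A3G enzyme for full effect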
Target sequence (Q9HC16 whole entry, looked up): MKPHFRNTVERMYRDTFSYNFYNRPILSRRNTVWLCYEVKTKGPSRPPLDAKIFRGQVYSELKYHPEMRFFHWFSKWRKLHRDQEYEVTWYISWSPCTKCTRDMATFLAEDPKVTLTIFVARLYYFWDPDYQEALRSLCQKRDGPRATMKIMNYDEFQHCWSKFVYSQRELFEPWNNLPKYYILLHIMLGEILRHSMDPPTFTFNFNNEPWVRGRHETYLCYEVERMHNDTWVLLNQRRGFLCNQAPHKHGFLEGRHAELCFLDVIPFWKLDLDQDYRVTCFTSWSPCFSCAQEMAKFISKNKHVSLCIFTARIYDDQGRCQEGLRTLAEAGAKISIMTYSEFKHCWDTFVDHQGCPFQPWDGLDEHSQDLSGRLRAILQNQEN
ADAM10 confirm = confirmation of inhibitors of human ADAM10; shares compounds with ADAM10 inh; ADAM10 QFRET peptide cleavage, EDANS fluorescence; inhibition, % at 6.95 µM; hit rate 1% among 2,100; AID 743208;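 active = inhibition above about 20% chosen separately for each screening run, limit read from the data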;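 note: 0% = DMSO wells and 100% = marimastat wells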
ADAM17 ctr = counter-screen for ADAM10 exosite inhibitors: inhibitors of human ADAM17. inhibition, % at 6.95 µM. hit rate 0.5% among 2,100. ADAM17 QFRET peptide cleavage, EDANS fluorescence. shares compounds with ADAM10 inh. AID 743214;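 active = mean triplicate inhibition above the solvent-only control wells' mean plus 3 SD, cut at about 12% in these data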;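 note: 0% = DMSO wells and 100% = marimastat wells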
Numbers without * were called inactive; . = not tested or not shown. Hits are enriched below; roughly 2.4% of the tested compounds scored in any of these assays.

SMILES | A3A deaminase | CendR NRP1 mod | ADAM17 inh | ADAM10 inh | APOBEC3G inh | ADAM10 confirm | ADAM17 ctr
C#CCNC(=O)C[C@H]1C[C@@]2(C(=O)OC)C(=C[C@H](COCc3ccccc3)O[C@@H]2C)N(Cc2ccc3c(c2)OCO3)C1=O | . | . | 0 | 3 | . | . | .
O=C(CCl)N=c1sccn1Cc1ccccc1Cl | 3 | -7 | -4 | 0 | -4 | . | .
O=C(Nc1ccncc1)Nc1cccc(C(F)(F)F)c1 | -1 | 8 | 0 | 1 | -5 | . | .
Cc1onc(-c2ccccc2Cl)c1C(=O)Nc1cccc(S(=O)(=O)N2CCOCC2)c1 | -3 | 8 | 0 | -17 | -2 | . | .
CCC(C)OC(=O)C[N+](C)(C)CCOC1CC2CCC1(C)C2(C)C (centres undefined) | 1 | 4 | -4 | -15 | -3 | . | .
O=[N+]([O-])c1ccccc1-c1nc(-c2ccc(Br)o2)no1 | 3 | -4 | 5 | 23* | 3 | 1 | 1
CCN(c1ccc(NC(=O)COC(=O)CCc2cc(OC)c(OC)c(OC)c2)cc1)C(C)C | . | -3 | 0 | 21* | . | 1 | 0
CCOc1ccc(/C=C(\C)C(=O)c2c(C)cc(C)[nH]c2=O)cc1 | -3 | 9 | 7 | 20* | -6 | -2 | -1
CCCCNC(=O)c1onc(CSc2ccc(Cl)cc2)c1C(=O)NCCCC | 2 | 15 | -1 | 4 | -6 | . | .
c1ccc2c(c1)CSc1ccccc1N2 | 6 | 7 | 8 | 21* | -2 | 2 | 1
Cc1ccc(NC(=O)c2nc[nH]c2C(=O)N[C@@H](C)c2ccccc2)cc1 | -1 | 32* | 6 | 24* | -7 | 5 | 2
COC(=O)[C@@]12CCCCC=C1N(CCc1ccc(Cl)cc1)C(=O)[C@H]2CC(=O)NCCCCc1ccccc1 | . | . | -2 | 1 | . | . | .
O=C(O)c1nn(CCOc2cccc(Cl)c2)c(=O)c2ccccc12 | 6 | 0 | 2 | 7 | -7 | . | .
CC(=O)N=Cc1c(C)c(C#N)c(=O)n(C)c1O | -1 | -1 | -11 | -29 | -3 | . | .
CC(C)C[C@@H](CN1CCCC1CN1C(=S)NC[C@@H]1Cc1ccc(O)cc1)N1C[C@H](Cc2ccc(O)cc2)N(CCc2ccccc2)C1=S (some centres undefined) | . | -3 | 11* | 33* | . | 14 | 3
CCCc1nc2c(C)cc(Br)cn2c1Cc1cccc(Cl)c1 | . | . | -6 | -13 | . | . | .
CCOc1ccc(/C=C2\NCCc3cc(OCC)c(OCC)cc32)cc1OCC | . | . | -99 | -299 | . | . | .
CCOc1nc(N2CCOCC2)nc(C)c1[N+](=O)[O-] | 0 | 9 | 1 | 20* | -4 | 1 | 0
O=S(=O)(NCc1ccc(Cl)c(Cl)c1)c1cc(Cl)ccc1N1CC[C@@H](O)C1 | . | . | 8 | 21* | . | 7 | 2
CN(C(=O)[C@@H](C1CC1)[C@@H](O)c1ccc2ccccc2c1)c1ccccc1 | . | . | 5 | 87* | . | 0 | 0
CCOC(=O)N/N=C/c1cn(CCCOc2ccc(C)cc2)c2ccccc12 | -5 | 12 | 6 | 0 | -9 | . | .
COc1cc(S(=O)(=O)N2CCOCC2)ccc1NC(=O)COC(=O)CC12CC3CC(CC(C3)C1)C2 | -2 | -1 | 8 | 29* | -5 | 2 | 1
CC(C)Oc1ccc(C2c3c(oc4ccccc4c3=O)C(=O)N2CCCN2CCOCC2)cc1 (centres undefined) | 1 | 6 | -115 | -349 | -1 | . | .
O=C(/C=C(\Nc1cccc(OC(F)F)c1)c1ccccc1)c1ccccc1 | . | . | -4 | -9 | . | . | .
O=C(N/N=C/c1cn(-c2cccs2)nc1-c1ccccc1)c1ccccc1Cl | 4 | -2 | 8 | 20* | -6 | 14 | 5
SMILES | A3A deaminase | CendR NRP1 mod | ADAM17 inh | ADAM10 inh | APOBEC3G inh | ADAM10 confirm | ADAM17 ctr
COC(=O)c1cccc(Cn2ccc3ccc(-c4ccc5ccn(Cc6cccc(C(=O)OC)c6)c5c4)cc32)c1 | . | . | -2 | 1 | . | . | .
CC(C)C[C@H](NC(=O)c1nc[nH]c1C(=O)NC(c1ccccc1)c1ccccc1)C(=O)OCc1ccccc1 | -2 | 16 | 7 | 23* | -5 | 17 | 6
COc1ccccc1NC(=O)c1ccccc1NC(=O)c1cccs1 | 3 | -2 | 2 | 21* | 6 | 2 | 0
CCCCCCCCN1C(=O)[C@@H](CC(=O)NCCC(C)C)C[C@@]2(C(=O)OC)C1=C[C@H](C(C)(C)C)O[C@@H]2C | . | . | 0 | 2 | . | . | .
COc1ccc(N2CCN(CCNS(=O)(=O)c3c(C(C)C)cc(C(C)C)cc3C(C)C)CC2)cc1 | . | . | 6 | 11 | . | . | .
Nc1nc(-c2ccc(Cl)cc2)c(S(=O)(=O)c2ccccc2)s1 | -5 | 7 | 8 | 20* | -1 | 0 | 0
O=C(Nc1nc2ccccc2s1)C1c2ccccc2Oc2ccccc21 | 4 | -3 | 8 | 28* | 5 | 10 | 3
COC(=O)[C@]12C[C@H](CC(=O)NCc3cccc(C(F)(F)F)c3)C(=O)N(Cc3ccc4c(c3)OCO4)C1=C[C@H](C(C)C)O[C@@H]2C1CC1 | . | . | 8 | 20* | . | 7 | 3
O=C(NNC(=O)c1cc(-c2ccc(Cl)cc2)nc2ccccc12)c1csc(N2CCOCC2)n1 | 1 | 3 | 7 | 29* | -5 | 12 | 5
Cc1cc(N2CCCC2)ccc1/C=C1\NC(=S)N(C)C1=O | -14 | -42 | 4 | 25* | -36 | 2 | 0
Cc1ccc(C(=O)N2CCC[C@@H]2C(=O)N2CCC[C@@H]2C(=O)NCc2ccccc2)cc1 | . | . | -2 | 0 | . | . | .
CCCCN=C(N)NC(=O)c1ccccc1 | . | . | -2 | -9 | . | . | .
Cc1noc(C)c1C(=O)N1CCC(n2nnc3ncccc32)CC1 | . | . | 1 | -2 | . | . | .
Cc1ccc(/C=N/n2c(-c3ccccc3)n[nH]c2=S)cc1 | -8 | 17 | -2 | 3 | 11 | . | .
COCCNC(=S)N1CCN(c2nc(-c3cccc(OC)c3)cs2)CC1 | -5 | 7 | 5 | 21* | -8 | 1 | 0
CCC1(c2ccccc2)NC(=O)N(CC(=O)N(CC(=O)Nc2ccccc2C(F)(F)F)Cc2ccco2)C1=O (centres undefined) | 14 | -8 | 0 | 81* | 7 | 0 | 0
O=C(Cc1noc2ccccc12)Nc1ccc(Cl)cc1 | -1 | -1 | 1 | -2 | -8 | . | .
COC(=O)c1c(C)n(-c2ccccc2)c2ccc(O)cc12 | 2 | -2 | 4 | 12 | -4 | . | .
O=C(NC1CCCCN(Cc2ccc(Cl)cc2)C1=O)C(c1ccccc1)c1ccccc1 (centres undefined) | . | . | 4 | 22* | . | 6 | 4
